Reference: paper PMC5700166

molecular target: T1, GST-Dm-Relish (Drosophila melanogaster, UniProt Q94527 99-473); test: protein-binding microarray (PBM); PBM: ~300 nM protein, 6 mM HEPES pH 7.8, 80 mM KCl, 0.5 mM EDTA, 0.5 mM EGTA, 6% glycerol, 35 ng/ul poly-dIdC, 1% milk, 1 h, room temperature; Ap Aiptasia and Nv Nematostella (sea anemones) / Co Capsaspora / Aq Amphimedon (sponge) / Dm Drosophila / Hu human; RHD is the Rel homology domain; high values mean tight binding; conditions: dsDNA, one strand shown
T1 sequence: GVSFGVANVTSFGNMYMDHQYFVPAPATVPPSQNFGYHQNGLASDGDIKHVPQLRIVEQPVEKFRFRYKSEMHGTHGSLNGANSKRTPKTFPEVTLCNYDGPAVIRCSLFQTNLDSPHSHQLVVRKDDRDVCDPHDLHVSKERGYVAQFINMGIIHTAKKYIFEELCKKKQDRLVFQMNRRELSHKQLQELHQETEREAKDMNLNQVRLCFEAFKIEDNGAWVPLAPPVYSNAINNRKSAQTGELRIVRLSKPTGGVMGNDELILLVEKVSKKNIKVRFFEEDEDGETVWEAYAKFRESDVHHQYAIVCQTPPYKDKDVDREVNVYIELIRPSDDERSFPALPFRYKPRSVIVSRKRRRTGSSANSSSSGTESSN

Sequence	binding signal [z-score]
CCGATTAACATCAGGAATTTATATGATGTTAATCGGGTCTTGATTCGCTTGACGCTGCTG	1
CCGATTAACATCAGGAATTACACTGATGTTAATCGGGTCTTGATTCGCTTGACGCTGCTG	3.55
CCGATTAACATCAGGAAAAAACATGATGTTAATCGGGTCTTGATTCGCTTGACGCTGCTG	2.35
CCGATTAACATCACGTGGATTCCTGATGTTAATCGGGTCTTGATTCGCTTGACGCTGCTG	1.66
CCGATTAACATCACGTTCTTTCCTGATGTTAATCGGGTCTTGATTCGCTTGACGCTGCTG	2.3
CCGATTAACATCAGGAAAAATACTGATGTTAATCGGGTCTTGATTCGCTTGACGCTGCTG	1.36
CCGATTAACATCAAATGTACTAATGATGTTAATCGGGTCTTGATTCGCTTGACGCTGCTG	1.5
CCGATTAACATCAAAATTCCATGTGATGTTAATCGGGTCTTGATTCGCTTGACGCTGCTG	1.36
CCGATTAACATCACGGAATGTACTGATGTTAATCGGGTCTTGATTCGCTTGACGCTGCTG	1.8
CCGATTAACATCACGTGTTTTCCTGATGTTAATCGGGTCTTGATTCGCTTGACGCTGCTG	1.04
CCGATTAACATCACAAAAAATTTTGATGTTAATCGGGTCTTGATTCGCTTGACGCTGCTG	2.12
CCGATTAACATCAGAGTAATTCCTGATGTTAATCGGGTCTTGATTCGCTTGACGCTGCTG	2.26
CCGATTAACATCACCTCTCGCGCTGATGTTAATCGGGTCTTGATTCGCTTGACGCTGCTG	1.25
CCGATTAACATCAGTTTTTTCCATGATGTTAATCGGGTCTTGATTCGCTTGACGCTGCTG	1.54
